Shown is part of a subset that was picked to be rich in hits.
KDM5B inh – Primary screen for KDM5B Histone Demethylases FDH-coupled qHTS; Potency, µM (doses to about 57.7 µM), most hits filed as inhibitors; KDM5B demethylase, FDH-coupled NADH fluorescence (FDH is formaldehyde dehydrogenase); Lysine-specific demethylase 5B (Homo sapiens), Q9UGL1; 2.6% of 220,000 active; active means well fitted inhibition curve with a large enough effect; further: 0% is about no effect; nearly all actives have a fitted effect of over 70% in size
Target sequence (Q9UGL1 whole entry, looked up): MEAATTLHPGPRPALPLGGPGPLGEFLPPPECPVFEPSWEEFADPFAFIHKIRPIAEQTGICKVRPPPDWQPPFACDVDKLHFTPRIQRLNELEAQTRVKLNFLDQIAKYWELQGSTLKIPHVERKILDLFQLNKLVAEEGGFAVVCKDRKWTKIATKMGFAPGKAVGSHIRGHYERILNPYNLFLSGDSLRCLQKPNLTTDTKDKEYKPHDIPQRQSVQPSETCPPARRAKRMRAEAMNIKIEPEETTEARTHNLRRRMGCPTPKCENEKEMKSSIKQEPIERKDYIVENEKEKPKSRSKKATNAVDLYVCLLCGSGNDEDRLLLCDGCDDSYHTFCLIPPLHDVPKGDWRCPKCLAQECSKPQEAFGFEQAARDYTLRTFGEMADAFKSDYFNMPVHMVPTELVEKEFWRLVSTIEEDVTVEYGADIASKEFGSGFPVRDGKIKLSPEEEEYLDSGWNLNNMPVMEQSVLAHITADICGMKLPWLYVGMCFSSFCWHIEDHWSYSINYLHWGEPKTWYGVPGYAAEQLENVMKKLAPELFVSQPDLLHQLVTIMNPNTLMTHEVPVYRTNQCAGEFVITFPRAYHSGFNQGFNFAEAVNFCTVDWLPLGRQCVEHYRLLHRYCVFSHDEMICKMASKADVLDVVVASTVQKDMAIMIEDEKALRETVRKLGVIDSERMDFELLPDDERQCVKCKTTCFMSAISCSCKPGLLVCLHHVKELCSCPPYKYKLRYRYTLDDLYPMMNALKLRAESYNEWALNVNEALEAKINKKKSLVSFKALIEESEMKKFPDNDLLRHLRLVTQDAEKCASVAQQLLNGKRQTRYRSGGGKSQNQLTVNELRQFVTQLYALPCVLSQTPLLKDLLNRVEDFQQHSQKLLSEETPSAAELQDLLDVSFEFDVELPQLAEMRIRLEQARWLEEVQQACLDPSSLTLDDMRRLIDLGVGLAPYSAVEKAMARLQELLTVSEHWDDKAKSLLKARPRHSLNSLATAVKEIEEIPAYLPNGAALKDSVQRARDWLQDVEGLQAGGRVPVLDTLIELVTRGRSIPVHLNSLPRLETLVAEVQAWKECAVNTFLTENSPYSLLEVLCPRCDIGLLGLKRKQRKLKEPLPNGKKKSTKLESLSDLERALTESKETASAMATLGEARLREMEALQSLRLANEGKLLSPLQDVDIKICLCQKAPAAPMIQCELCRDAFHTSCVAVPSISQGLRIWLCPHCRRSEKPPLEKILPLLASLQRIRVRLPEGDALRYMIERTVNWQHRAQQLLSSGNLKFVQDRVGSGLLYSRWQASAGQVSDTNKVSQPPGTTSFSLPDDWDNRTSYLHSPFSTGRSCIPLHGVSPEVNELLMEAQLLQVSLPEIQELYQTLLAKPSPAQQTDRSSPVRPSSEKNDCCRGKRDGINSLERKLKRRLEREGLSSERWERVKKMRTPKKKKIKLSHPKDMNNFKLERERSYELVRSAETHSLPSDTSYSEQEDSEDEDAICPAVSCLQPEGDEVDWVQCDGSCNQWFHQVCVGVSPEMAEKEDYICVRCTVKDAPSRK
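KDM5BΔAP (200 nM final) in 50 mM HEPES pH 7.5, 0.01% Tween-20 was preincubated 10 min at RT with compound over a concentration range. Substrate mix (H3K4me3 12.5 µM, α-KG 25 µM, Fe²⁺, ascorbate, NAD⁺, FDH) was added, and NADH fluorescence change over 30 min gave dose-response curves.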
Starred values were filed as active, the others as inactive; i = inactive. Potency means the concentration at half of the fitted maximal effect.

SMILES	KDM5B inh
O=C(CSc1nc2cc(Cl)ccc2c(=O)n1Cc1ccccc1)N1CCCCC1	i
O=C(Nc1ccc(F)cc1Cl)c1nc2ccccc2nc1N1CCCCC1	i
Cc1cccc(/C=C(/C(=O)O)c2cccs2)c1	i
O=C(COC(=O)c1ccccc1C(=O)c1ccc(Cl)c([N+](=O)[O-])c1)NC12CC3CC(CC(C3)C1)C2	i
COc1ccc(C2CCCN2C(=O)c2nn(C)c(=O)c3ccccc23)cc1 (stereo not given)	i
COc1ccc(/C=C/C(=O)Oc2ccccc2C)cc1	i
CN1C(=S)SC(C)(C)C1/[N+]([O-])=C/c1ccccc1 (stereo not given)	i
COC(=O)c1ccc(CNC(=O)NOCc2ccccc2)cc1	i
CC(C)C[C@@H]1N[C@H](C(=O)NC2CCC2)Cc2cn(CC3CC3)c3cccc1c23	i
CCCc1noc(-c2nc(-c3ccccc3F)no2)n1	i
Cc1nc(N2CCCCC2)n(CC(=O)Nc2cccc(Cl)c2C)c(=O)c1C	i
COc1ccc2[nH]c(=O)c(CCC(=O)NCCCN3CCCC(C)C3)cc2c1 (stereo not given)	32µM*
NC(=O)c1cccnc1N1CCC2(CCCN(Cc3cccc(F)c3F)C2)C1 (stereo not given)	i
O=C(Nc1nnc(Cc2ccccc2)s1)c1cc(=O)c2ccccc2o1	i
CCc1noc(C)c1C(=O)N1CC[C@@]2(O)CCN(S(C)(=O)=O)C[C@H]2C1	i
COc1ccc2[nH]c3c(c2c1)CCNC31CCN(C(=O)c2cccnc2)CC1	i
CCCCNC(=O)Cc1csc2nc(C)c(-c3cc(C)n(-c4cc(Cl)ccc4C)n3)c(=O)n12	25µM*
Cc1noc(-c2cccn3c(CNC(=O)c4ccccc4C)nnc23)n1	28µM*
O=C(Cc1c[nH]c2ncc(-c3ccccc3F)cc12)NCc1cccnc1	28µM*
Fc1ccc(/C=N/Nc2cc(C(F)(F)F)ccc2Cl)c(F)c1	i
Cc1cccc(Cn2c(=O)c3c(nc(-n4nc(C)cc4C)n3CC(C)C)n(C)c2=O)c1	i
COc1ccc(-c2[nH]nc3ncc(-c4ccc([S+](C)(=O)[O-])cc4)nc23)cc1F	i
CN(C)C(=O)c1ccc2c(c1)N(C)C(CC(=O)NCC(C)(C)O)CO2 (stereo not given)	i
CCN(c1ccc(NC(=O)COc2ccccc2C(=O)c2cc(C#N)c(=O)n(C3CC3)c2)cc1)C(C)C	i
CCN1C(=O)C2(CCN(S(=O)(=O)c3ccc(C)c(F)c3)CC2)c2ccccc21	i
SMILES	KDM5B inh
CC(C)OCCCNc1nc2c(S(=O)(=O)c3ccc(C(C)C)cc3)nnn2c2ccccc12	i
CCN(CC)/C(C)=N/C(=S)Nc1ccccc1	i
O=C(NCCCn1nnc2ccccc21)C1CC(=O)N(Cc2ccccn2)C1 (stereo not given)	i
NC(=O)c1ccc(S(=O)(=O)N2CC[C@@H](CC(=O)O)[C@@H](CC3=NCCc4ccccc43)C2)cc1	i
CCc1ccc(CN2CCCCC23Cc2ccccc2CNC3=O)cc1 (stereo not given)	i
CC(=O)c1ccc(NS(=O)(=O)c2ccc3[nH]c4c(c3c2)CCCCCC4)cc1	i
COc1ncccc1-c1cnc2n[nH]c(-c3ccccc3)c2n1	35µM*
CCc1ccccc1-n1c(C)nc2cc(C(=O)NCCc3ccc(Cl)cc3)ccc21	i
CCOC(=O)N1CCC(N[C@@H]2CC[C@@H]2NC(=O)c2nc(C)oc2C)CC1	i
CC(=O)Nc1ccc(OCC(=O)N/N=C/C(C)C)cc1	i
CNC(=O)c1ccc2nc(CCc3ccccc3)oc2c1	i
COc1cccc(CCC(=O)N[C@@H]2COCC[C@@H]2Oc2cccc(F)c2)c1	i
N#Cc1nc(-c2cccc3ccccc23)oc1NCC(c1cccs1)N1CCOCC1 (stereo not given)	i
CCn1cc(C(=O)N2CCC3(CC2)CN(c2ccncn2)CC3CO)cn1 (stereo not given)	i
O=C(c1nc2sccn2c1Br)N1CCCC1	i
CC1(COc2ccccc2)COc2ccc(C(=O)NC3CCC(O)CC3)cc2N1 (stereo not given)	32µM*
COc1ccc(S(=O)(=O)N2C[C@@H]3C[C@H](C2)c2ccc(-c4ccc(OC(F)(F)F)cc4)c(=O)n2C3)cc1	28µM*
COc1ccc(-c2noc([C@@H](C)NC(=O)COc3ccccc3)c2C(=O)O)cc1	i
CCc1ccc(C(=O)c2sc(Nc3ccc(OC)cc3)c(C(N)=O)c2N)cc1	i
Cn1ccc(NC(=O)c2nn(Cc3ccccc3)c(=O)c3ccccc23)n1	i
c1ccc2c(c1)CCN2CC1CCNCC1	i
c1cc(-c2cc(-c3ccc4cn[nH]c4c3)cn3cncc23)ccn1	i
O=C(Nc1nnc(-c2ccc(Cl)cc2)o1)C1CCN(S(=O)(=O)c2ccc3ccccc3c2)CC1	i
COc1ccc(C(=O)N[C@@H]2CCC[C@@H]2C(=O)NCc2cc(OC)cc(OC)c2)cc1	i
NC(=O)CO[C@@H]1CO[C@H]2[C@@H]1OC[C@@H]2NC(=O)Nc1cccc2ccccc12	28µM*
Cc1cn2nc(C(=O)Nc3ccccc3C)cc2c(N2CCSCC2)n1	35µM*
Cc1cn2nc(C(=O)NCc3ccccc3)cc2c(N(C)Cc2ccccc2)n1	32µM*
CN(Cc1cccc2ccccc12)C(=O)Cc1cccc2cccnc12	i
CCN(CC)CC[C@H]1CN(C(=O)C2CCC2)CC[C@H]1CC(=O)O	i

Bioassay records from PubChem BioAssay.
